Shown are actives, neighbours in structure and some others; about 3.4% of the full set was active somewhere.
MITF inh = human MITF inhibition, primary screen; AlphaScreen MITF homodimerization, bead proximity signal; inhibition, % at 2.6 µM; actives 0.91% (n = 650,000); AID 1259374; in the data active = inhibition above about 50%
Target sequence (O75030 whole entry, looked up): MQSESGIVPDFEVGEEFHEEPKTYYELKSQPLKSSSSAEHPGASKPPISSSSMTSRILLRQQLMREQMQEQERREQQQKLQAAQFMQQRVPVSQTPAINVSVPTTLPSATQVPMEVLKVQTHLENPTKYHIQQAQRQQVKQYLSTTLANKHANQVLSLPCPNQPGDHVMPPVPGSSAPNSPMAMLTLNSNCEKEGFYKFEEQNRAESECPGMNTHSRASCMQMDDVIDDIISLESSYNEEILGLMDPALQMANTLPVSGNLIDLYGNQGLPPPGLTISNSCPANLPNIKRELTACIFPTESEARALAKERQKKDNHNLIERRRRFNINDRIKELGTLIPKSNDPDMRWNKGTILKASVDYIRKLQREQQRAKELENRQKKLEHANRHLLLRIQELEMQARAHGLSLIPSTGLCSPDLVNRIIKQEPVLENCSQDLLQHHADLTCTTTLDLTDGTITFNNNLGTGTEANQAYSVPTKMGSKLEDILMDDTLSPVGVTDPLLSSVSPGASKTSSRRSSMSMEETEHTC
FBW7 act = human FBW7 E3 ligase activation, primary screen. AlphaScreen FBW7–phospho-cyclin E peptide binding, activator screen. normalized activity (activation), % at 26.1 µM. actives 0.13% (n = 650,000). AID 1259310; in the data active = normalized activity above about 1.9%;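 also: purified mutant Fbw7 with reduced substrate affinity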
GPR151 ag = human GPR151 activation; Q8TDV0; PathHunter beta-arrestin GPR151 cells, luminescence; activation, % at 11.2 µM; actives 1% (n = 650,000); AID 1508602; in the data active = activation above about 4.9%
TEAD-YAP block = TEAD-YAP interaction inhibition; inhibition, % at 9.12 µM; HEK-TIYL cells, TEAD-Gal4/YAP UAS-luciferase luminescence; AID 1259422; actives 1.4% (n = 640,000); in the data active = inhibition above about 32%
Numbers stand for hits; 0 = inactive.

SMILES	MITF inh	FBW7 act	GPR151 ag	TEAD-YAP block
CCOC(=O)N1CCC(N2C(=O)c3ccccc3C2Nc2cccc(C(F)(F)F)c2)CC1 (centres undefined)	0	0	0	0
Fc1cc(-c2nc(Nc3cccc(Cn4cncn4)c3)ncc2F)cc(N2CCOCC2)c1	0	0	0	88
COc1ccc(-n2nnnc2SC(C)C)cc1	0	0	0	0
O=C(Nc1ccc(Nc2cc(-n3ccnc3)ncn2)cc1)c1ccc(F)cc1F	0	0	0	0
Cc1cccc(NC(c2ccc(Cl)cc2)c2ccc3cccnc3c2O)n1 (centres undefined)	0	0	0	90
c1ccc(-c2csc(Nc3ccnc(Nc4ccc(N5CCOCC5)cc4)c3)n2)cc1	0	0	0	64
CC(=O)O/N=C\c1cccn1-c1nccc(-c2cccs2)n1	0	0	0	0
C=CCn1c(=NC(=O)c2ccco2)sc2cccc(OC)c21	0	0	0	0
CCCOc1ccc(S(=O)(=O)NCc2ccncc2)c2ccccc12	0	0	0	32.4
Clc1ccc(-n2ncc3c(N4CCOCC4)ncnc32)cc1	0	0	0	80
Cc1ccc2cc3cc(C(=O)N4CCN(C)CC4)oc3nc2c1	0	0	0	45
O=C(Cc1ccccc1)Nc1ccccc1C(=O)NCc1ccccc1	0	0	0	0
O=C(NC12CC3CC(CC(C3)C1)C2)c1c(O)c2cccc3c2n(c1=O)CC3	0	0	0	0
O=C(NCc1nc2ccccc2[nH]1)c1ccc2nc(-c3ccc(N4CCOCC4)nc3)sc2c1	0	6.9	0	0
COc1ccccc1Nc1nc2nonc2nc1Nc1cccc(Br)c1	0	0	0	0
Oc1c(C(c2cccc(F)c2)N2CCN(c3ccccc3)CC2)sc2ncnn12 (centres undefined)	0	0	0	0
CCc1ccccc1NC(=O)CN(c1ccc(C)cc1)S(C)(=O)=O	0	0	0	0
CC1=Nc2ccccc2/C1=C/c1sc(=N)n(-c2nccs2)c1O	0	0	0	32
COc1ccc2cc3c(N)nn(C(=O)c4cccc([N+](=O)[O-])c4)c3nc2c1	0	0	0	0
COc1ccc(CN2CCN(Cc3cnn(C(C)C)c3)CC2CCO)c(C)c1C (centres undefined)	0	0	0	0
c1cnc2c(-c3cnc4c(Nc5ccc6[nH]ccc6c5)nccn34)cccc2c1	0	0	0	54.8
O=[N+]([O-])c1cccc(CN2CCN(C3CCN(Cc4ccccc4)CC3)CC2)c1	0	0	0	0
CCCCCn1c(SC(C(=O)NCc2ccccc2)C(=O)NCc2ccccc2)nc2ccccc2c1=O	0	0	0	0
CCS(=O)(=O)N1CCN(Cc2ccc(OC)cc2OC)CC1	0	0	0	0
O=[N+]([O-])c1ccc(/C=C/c2nc3ccccc3[nH]2)cc1	0	0	0	74
SMILES	MITF inh	FBW7 act	GPR151 ag	TEAD-YAP block
O=C(c1ccc(-n2cccc2)cc1)N1CCC(c2nnc(-c3ccco3)o2)CC1	0	2.2	0	0
CCCCN(C)C(=O)CSc1nc2ccccc2c(=O)n1CC1CCC(C(=O)NCCc2ccccc2)CC1 (centres undefined)	0	1.9	0	0
CCCc1cc(C(=O)Nc2ccc(F)cc2F)no1	0	0	0	0
CN(C)c1ccc(/C=N/Nc2cn[nH]c(=O)n2)cc1	0	0	0	81
Cc1cccc(Nc2nc(-c3c(C)nc4cc(C)ccn34)cs2)c1	0	0	0	0
COc1ccc2c(c1)sc1nc(-c3cc4ccccc4oc3=O)cn12	0	0	0	84
COc1cccc(C2=N/C(=C/c3ccccc3F)C(=O)O2)c1	0	0	0	0
CCOC(=O)CCN(Cc1ccccc1)S(=O)(=O)c1cccc(Cl)c1	0	0	0	0
Cc1cc(Nc2ccc(N3CCOCC3)cc2)nc(Nc2nc3ccccc3n2C)n1	0	0	0	42.1
CCOC(=O)c1[nH]c2ccccc2c1NC=O	0	1.9	0	0
CCOc1ccc(N2C(=O)c3ccccc3NC2c2ccc(C)cc2)cc1 (centres undefined)	0	0	0	0
CC1CCC(C(C)C)C(OC(=O)c2cc([N+](=O)[O-])ccc2Cl)C1 (centres undefined)	0	5.5	0	0
CC(C)(C)C(=O)CNC(=O)c1ccncc1	0	0	0	57
CCCn1c(=O)[nH]c2c(C(N)=O)nc(C)nc21	0	0	0	0
O=C(Nc1c2c(nn1-c1ccc(Cl)cc1)CS(=O)(=O)C2)C1(c2ccc(Cl)cc2)CCCC1	0	0	0	0
COc1cccc(CN2CCN(C3CCC(=O)N(Cc4ccc(F)c(F)c4)CC3)CC2)c1 (centres undefined)	0	0	0	0
CC(C)c1ccc(N(C)S(=O)(=O)c2ccc3[nH]cc(C(=O)NCC4CCCO4)c(=O)c3c2)cc1 (centres undefined)	0	0	0	0
CCCn1cnc2sc(C(=O)Nc3cc(Oc4ccccc4)cc([N+](=O)[O-])c3)c(C)c2c1=O	0	0	0	0
O=C1CCCN1CCCNc1nc(Nc2cnccn2)nc2c1ncn2-c1ccccc1	0	0	0	46
Cc1ccc2nc(-c3ccc(NC(=O)C4CCCN4S(C)(=O)=O)cc3)sc2c1 (centres undefined)	0	0	0	50
Cc1ccc(-c2c[n+]3c(n2-c2ccc(C)cc2)CCCCC3)cc1	0	0	0	85
CCCC(=O)Nc1cnc(NC(=O)c2ccccc2F)cc1C	0	0	0	0
COc1ccc(N2C(N)=C(C#N)C(c3ccccc3)C3=C2CCCC3=O)cc1 (centres undefined)	0	0	0	44
CCCOCCOC(=O)c1[nH]c2c(c1C)C(=O)CC(c1cc(OC)ccc1OC)C2 (centres undefined)	0	0	0	47
CCc1ccc(C(=O)/C=C/Nc2ccc(O)cc2)cc1	0	0	0	0
SMILES	MITF inh	FBW7 act	GPR151 ag	TEAD-YAP block
O=C1NC(=O)N(c2ccc([N+](=O)[O-])cc2)C(=O)/C1=C/c1ccco1	78.2	0	0	0
CCN(CC)C(=O)c1sc2ncnc(N3CCN(c4ccccc4)CC3)c2c1C	0	2.0	0	0
CCOC(=O)COc1ccc2c(oc(=O)c3ccccc32)c1C	0	0	0	0
O=C1CCCC(=O)N1CCS(=O)(=O)N1CCC(c2ccccc2)C1 (centres undefined)	0	0	0	0
O=S1(=O)c2cccc3cccc(c23)N1Cc1cccc(Cl)c1	0	2.1	0	0
CCN(CC)c1ccc2c(Cl)c(Br)c(=O)oc2c1	0	6.2	0	0
COc1ccc(CCNc2nc(Nc3ccncc3)nc3nc[nH]c23)cc1	0	0	0	44.2
CC1=C(C(=O)Nc2ccc(C)cc2C)C(c2cccc(Cl)c2)NC(=O)N1 (centres undefined)	0	0	0	0
CC(=O)Nc1ccc(N/C=C(/C#N)c2nc(-c3ccc(F)cc3)cs2)cc1	0	0	0	0
COc1ccccc1-n1c(C)cc(/C=C2\C(=N)N3N=CSC3=NC2=O)c1C	0	0	0	75
Cn1c(=O)c2c(nc(N/N=C/c3cccc(O)c3)n2Cc2ccccc2)n(C)c1=O	0	0	0	0
O=C(CCn1cncn1)N1CCCC1c1nc2ccccc2[nH]1 (centres undefined)	0	0	0	0
c1ccc2c(c1)CCN(c1nc3ncnc(Nc4ccc(N5CCOCC5)cc4)c3[nH]1)C2	0	0	0	53
COc1ccc(CN2CCN(c3ccccc3)CC2)c(OC)c1OC	0	0	0	0
